Measurements from PubChem BioAssay AID652183 (National Center for Advancing Translational Sciences (NCATS), 2013).
Records with an inconclusive call do not appear. Values without a mark were called inactive. The source made the active and inactive calls. The call rests on the fitted dose curve; in most records, active means well fitted inhibition curve with a large enough effect; inconclusive means small, poorly fitted or top-dose-only effect; inactive means no such curve, though single readings can be large or run the other way.

Experiment: qHTS Assay for Lipid Storage Modulators: Differentiation Assay against Probe and Analogs
Conditions: 3T3-L1 adipocyte differentiation, BODIPY lipid imaging, 8 d; series mostly up to 20 µM; activity change, negative = inhibition: at the top concentration
Source text: Storing lipids as a reservoir for energy or the anabolism of elementary metabolites is a common feature of probably all cells and is conserved from bacteria to humans. The universal cellular lipid storage organelle is the so-called lipid storage droplet (LD). Although ubiquitous, LDs share a simple structure composed of a hydrophobic core that harbors the storage lipids, which is shielded by a droplet-specific phospholipid monolayer to which proteins are attached. The current model of LD biogenesis involves an incorporation of the lipid core into the membrane leaflets of the endoplasmic reticulum (ER) followed by a subsequent budding-like maturation of a LD, which ultimately pinches off. Once released, LD volume can increase by localized lipogenesis or fusion of existing droplets. Storage lipids are re-mobilized enzymatically by lipase activity. Lipase regulation in the adipocyte is heavily studied and involves multiple components including catecholamine signaling, the LD-associated proteins Perilipin and comparative gene identification-58 (CGI-58) and at least two lipases named hormone sensitive lipase (HSL) and adipocyte triglyceride lipase (ATGL). LD regulation outside of the adipocyte is poorly understood and only few components are known. However, there is an urgent need to learn more about ectopic fat depots as mislocalized storage of lipids, for example in the liver or muscle, is an eminent health problem associated with insulin resistance or the metabolic syndrome. We developed a laser-scanning cytometer assay to enable 1,536-well screening and combined the results of the small molecules screen with an RNAi database based on lipid storage. […] NIH Chemical Genomics Center [NCGC] MLPCN Grant: MH085686 Assay Submitter (PI): Mathias Beller, Max-Planck-Institut fur Biophysikalische Chemie
3T3L1 cells were obtained from ATCC (CL-173). Pre-adipocyte medium (PM-1), differentiation medium (DM-2) and after adipocyte medium (AM-1) were purchased from Zen-Bio (# PM-1-L1, DM-2-L1, AM-1-L1). 200 uL of PM-1containing 3,000 cells was dispensed into each well of a 96-well plate (Corning, #3340), and the assay plates were incubated at 37 °C, 95% humidity and 5% CO2 for 3-5 days. The differentiation of pre-adipocyte to adipocyte was induced by removing the pre-adipocyte medium and replacing with 200 uL of differentiation medium. 1 uL of compounds at different concentrations dissolved in differentiation medium were added to the assay plates, along with medium exchange for differentiation to test their effects on adipocyte differentiation. The final DMSO concentration was 0.5%.Triacsin C (Sigma-Aldrich T-4540), an inhibitor of long-chain fatty acyl CoA synthetase that blocks synthesis of triglycerides, was used as a positive control for lipid under-storage. After 3 days, differentiation medium was replaced with adipocyte maintenance medium and assay plates were incubated for 5 days. Aspirated the medium, then Cells were fixed using 4% of paraformaldehyde in PBS for 30 minutes at room temperature, washed 3 times with PBS buffer. Finally, the cells were stained using 200 uL of PBS containing BODIPY lipid dye 493/530 (1:2000 dilution, Molecular Probes), Hoechst 33342 (1:1000 dilution, Life Technologies, #H3570) and CellMask deep red dye (1:10,000 dilution, Life Technologies, #H32721) with Washer dispenser EL406(Biotek). Images were acquired using InCell 2000 (GE), number of cells, number of lipids, size of lipids and cells were analysis using GE Investigator software.

Compound	Potency	activity change, negative = inhibition
CC(C)Oc1ccc(CCNC(=O)c2cc3sccc3n2Cc2ccccc2)cc1OC(C)C	3980 nM (active)	–
CCOc1ccc(CCNC(=O)c2cc3sccc3n2CCN2CCOCC2)cc1OCC	–	-18.7%
O=C(NC1CCCc2c1cnn2-c1cccc(O)c1)c1ccccn1 (stereo not given)	3160 nM (active)	–
CCOC(=O)C1CCN(C(=O)C(C)(C)NC(=O)Nc2ccc(-c3ccccc3)cc2)CC1	1120 nM (active)	–
CCOc1cc(CCNC(=O)c2cc3sccc3n2Cc2ccccc2)cc(F)c1OCC	2820 nM (active)	–
CCOc1ccc(CCNC(=O)c2ccnn2Cc2cccc(C)c2)cc1OCC	2820 nM (active)	–
CCOC(=O)C1CCN(C(=O)C2(NC(=O)Nc3ccccc3Cl)CCC2)CC1	2820 nM (active)	–
CCOc1cc(F)c(CCNC(=O)c2cc3sccc3n2Cc2ccccc2)cc1OCC	–	-65.8%
CCn1c(C(=O)NCCc2ccc(OC)cc2)cc2sccc21	12600 nM (active)	–
CCOc1ccc(CCNC(=O)c2ccc3ccccc3n2)cc1OCC	–	-81%
